# Only some compounds are listed: those with a hit (about 1.2% of all), similar ones and a draw of the others.
# Rv3671c inh = Rv3671c (M. tuberculosis) protease inhibition. hit rate 0.048% among 320,000. AID 2606. inhibition, % at 5.96 µM; in the data active means inhibition above about 38%;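 further: extracellular domain of Rv3671c used as enzyme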
# Mtb UGM inh = inhibitors of M. tuberculosis UDP-galactopyranose mutase; purified UGM, fluorescence polarization probe displacement; inhibition, % at 10 µM; hit rate 0.06% among 320,000; in the data active means inhibition above about 10%, passing the limit was not always enough
# SSB-PriA inh = inhibitors of Klebsiella pneumoniae PriA binding to SSB C-terminal tail; AlphaScreen SSBct-PriA binding, biotinylated peptide; inhibition, % at 33 µM; hit rate 0.6% among 430,000; AID 1272365; in the data active means inhibition mostly above about 37%, no sharp cut-off; inactive means mostly below about 20%
# PrP UTR inh = suppresses PrP 5' UTR mRNA reporter expression. cell-based PrP 5' UTR mRNA reporter, plate reader. hit rate 0.35% among 340,000. AID 488862. inhibition, % (test concentration not listed); in the data active means inhibition above about 52%
# PrPC TRFRET = cell surface PrPC inhibition, primary TR-FRET screen; P04156; hit rate 0.43% among 370,000; TR-FRET read-out; inhibition, % at 13.8 µM; AID 720596; in the data active means inhibition above about 24%
# FadD28 binding = inhibitors of Mycobacterium tuberculosis FadD28 bisubstrate binding; FadD28 bisubstrate probe binding, fluorescence polarization; inhibition, % at 12.5 µM; hit rate 0.22% among 360,000; in the data active means inhibition above about 8.5%, passing the limit was not always enough
# PrPC TRFRET cf = confirmation of inhibitors of cell surface human prion protein | AID 743200 | shares compounds with PrPC TRFRET | inhibition, % at 13.8 µM | hit rate 65% among 1,500 | cell surface PrPC level, TR-FRET; in the data active means inhibition above about 25%
# LD9 cytotox = counter-screen for PrPc inhibitors: cytotoxicity in LD9 cells | hit rate 29% among 1,500 | shares compounds with PrPC TRFRET | inhibition, % at 13.8 µM | luminescence viability | AID 743201; in the data active means inhibition above about 9.5%
# A number is an active result; – = inactive; · = no result shown.
SMILES,Rv3671c inh,Mtb UGM inh,SSB-PriA inh,PrP UTR inh,PrPC TRFRET,FadD28 binding,PrPC TRFRET cf,LD9 cytotox
CCCCOc1ccc(/C(O)=C2/C(=O)C(=O)N(Cc3cccnc3)C2c2ccncc2)c(C)c1 (centres undefined),–,·,·,–,45,–,70,–
NNC(=O)C(=O)Nc1ccc(O)cc1,–,–,–,–,31.0,–,–,–
COc1ccc(NC(=O)CN2C(=O)S/C(=C/c3cccn3-c3ccc(C(=O)O)cc3)C2=O)cc1,·,–,·,–,–,–,·,·
CCOc1ccc(NC(=O)Nc2ccc(Cc3ccncc3)cc2)cc1,–,–,–,–,33.2,–,28.7,–
COc1ccc(OCCC(=O)OCC(=O)Nc2cccc(S(=O)(=O)N3CCOCC3)c2)cc1,–,–,–,–,–,–,·,·
N#CC(=C(O)c1ccc(Cc2ccccc2)cc1)c1nc2ccccc2[nH]1,·,·,–,·,·,·,·,·
Cc1cc(C)n(CCN2CCCN(C(=O)Cc3cn(C)c4ccccc34)CC2)n1,·,·,–,·,·,·,·,·
O=S(=O)(c1ccccc1)N(CC(F)(F)F)c1ccc(C(O)(C(F)(F)F)C(F)(F)F)cc1,·,·,·,·,32.9,–,–,–
CCCNC(=O)Cn1nc2c(c1NC(=O)C1c3ccccc3Oc3ccccc31)CSC2,·,·,–,·,·,·,·,·
CCCCOCCCNc1ncnc2c1[nH]c1ccccc12,–,–,–,–,31.4,–,24.4,17.4
O=C(O)c1cnc2ccccc2n1,–,–,–,–,–,–,·,·
COc1cccc(NC(=O)N2CCC(NC(=O)c3ccco3)CC2)c1,–,–,–,–,–,·,·,·
CCc1ccc(C(=O)NNc2ccc(Cl)cc2)cc1,–,–,–,–,31,–,43,–
O=C(Nc1ccccc1Cl)c1cc(C2CCCCN2S(=O)(=O)c2ccccc2)on1 (centres undefined),·,·,·,·,–,–,·,·
O=C1OCCC1Sc1ncnc2sc3c(c12)CCC3 (centres undefined),–,–,–,–,56.1,–,63.7,–
CCCNC(=O)CSc1ccc(NC(=O)c2cccc(F)c2)nn1,·,·,–,·,·,·,·,·
COc1cccc2sc3cc(NCc4ccc(C)o4)ccc3c(=O)c12,–,–,–,–,37,–,83,–
Cc1cccc(S(=O)(=O)NCCC(=O)N2Cc3cnc(N4CCOCC4)nc3C2)c1,·,·,–,·,·,·,·,·
CC(C)c1ccc(S(=O)(=O)Nc2ccc3c(c2)CN(C(=O)c2cccs2)CC3)cc1,·,·,–,·,·,·,·,·
CC1=NN(c2ccccc2)C(=O)C1=Cc1c(O)n(-c2ccc(F)cc2)[nH]c1=O,·,·,–,·,·,·,·,·
Cn1nc(CNS(=O)(=O)Cc2cc(F)ccc2F)cc1-c1ccccn1,·,·,–,·,·,·,·,·
COc1ccc(OC)c(-c2csc(NC(=O)Cc3ccc(F)cc3)n2)c1,–,–,–,–,–,–,·,·
O=C(COc1ccc2ccccc2c1Br)Nc1cccnc1,–,–,–,–,47.5,–,68.1,–
Cc1cccc(NNC(=O)C(=O)NNc2cccc(C)c2)c1,–,–,–,–,29.3,–,–,–
NC(=S)NN=Cc1nccc2c(C(F)(F)C(F)(F)C(F)(F)F)cccc12,·,·,·,·,28.0,–,29.4,60.3
SMILES,Rv3671c inh,Mtb UGM inh,SSB-PriA inh,PrP UTR inh,PrPC TRFRET,FadD28 binding,PrPC TRFRET cf,LD9 cytotox
CC(Cc1ccoc1)NS(=O)(=O)/C=C/c1ccccc1 (centres undefined),·,·,–,·,·,·,·,·
O=C(COc1ccc2ccccc2c1Br)Nc1ccncc1,–,–,–,–,60.0,–,68.9,–
O=C1c2cccc(O)c2C(=O)c2c(O)cccc21,–,–,·,·,·,·,·,·
Cc1sc2ncnc(SCC(=O)Nc3cccc(S(N)(=O)=O)c3)c2c1C,–,–,–,–,28,–,44,–
Cc1nc(SCC(=O)Nc2cc(C(N)=O)cc(C(N)=O)c2)c2c(C)c(C)sc2n1,–,–,–,–,85,–,94,–
CCCNC(=O)c1nnsc1S(=O)c1ccc(Cl)cc1 (centres undefined),·,·,–,–,90.9,–,–,95.2
O=S(=O)(NC1(c2nc(-c3cnccn3)no2)CCCCC1)c1ccc2c(c1)OCCO2,·,·,–,·,·,·,·,·
O=C(Nc1ccccc1)c1cc(C2CCCCN2S(=O)(=O)c2ccccc2)on1 (centres undefined),·,·,·,·,29,–,–,–
C=CCc1ccc(OCC(O)CN2CCN(c3cccc(Cl)c3)CC2)c(OC)c1 (centres undefined),·,·,–,·,·,·,·,·
C=C1C(C)C2C(Cc3ccccc3)NC(=O)C23OC(=O)/C=C/C(O)CCCC(C)C/C=C/C3C1O (centres undefined),·,·,–,–,25.7,–,–,14.1
O=C(Nc1ccccc1)C1=C(c2ccccc2)S(=O)(=O)CCS1(=O)=O,·,·,–,–,33,–,–,70
O=c1nc(N/N=C/c2ccccn2)cn[nH]1,–,–,·,–,24.9,–,–,9.5
Cc1nc(SC2CCOC2=O)c2c(C)c(C)sc2n1 (centres undefined),–,–,–,–,98.1,–,102.6,–
CCSc1ccc(CC(=O)Nc2nccs2)cc1,·,·,–,·,·,·,·,·
COc1cc2oc3ccc(C#Cc4ccc(N)cc4)cc3c(=O)c2cc1OC,–,–,–,–,25.6,–,33.3,10.0
CCOC(=O)Nc1nc(-c2ccccc2)c(C(=O)c2ccc(Cl)cc2)s1,–,–,–,–,25.1,–,–,9.6
Cc1ccc(/C=C2/SC(=S)N(CCCC(=O)Nc3cc([N+](=O)[O-])ccc3O)C2=O)cc1,–,–,–,–,–,–,·,·
COc1ccc(OC)c(-c2csc(NC(=O)Cn3[nH]c(=O)c4ccccc4c3=O)n2)c1,–,–,–,–,27,–,25,38
CCCc1ccc(C(=O)NNc2cc(Cl)ccc2Cl)cc1,–,–,–,–,25,–,27,–
COc1ccc(-c2ccc(SCC(=O)Nc3nccs3)nn2)cc1OC,–,–,–,–,29.1,–,38.0,–
Cc1nnc(NC(=O)CSc2nnc(CNC(=O)c3cccs3)n2-c2ccc(Cl)c(Cl)c2)s1,·,·,–,·,·,·,·,·
CC(=O)/C(=N\Nc1ccccc1)Sc1cccc2cccnc12,–,–,·,–,–,–,·,·
O=c1ccc(-c2ccccc2)nn1CCCNS(=O)(=O)c1ccccc1,·,·,–,·,·,·,·,·
c1ccc(CSc2nnnn2-c2ccccc2)cc1,–,–,–,–,–,–,·,·
COc1ccc(CNC(=O)N2C3C=CCC2CC3)cc1 (centres undefined),·,·,–,·,·,·,·,·
NC(=O)c1ccc2c(=O)c(O)c(-c3cc(Cl)c(N)c(Cl)c3)[nH]c2c1,–,–,–,–,28.8,–,–,–
CC(O)CC(=O)OC[C@]12CC[C@H]3[C@@](C)(CC[C@H]4C(C)(C)CCC[C@]34C)[C@@H]1CC(C1=CC(=O)OC1O)O2 (some centres undefined),·,·,·,·,33.9,–,25.9,64.2
NC(=O)c1ccccc1NC(=O)Cc1csc(NC(=O)Nc2ccccc2)n1,·,·,–,·,·,·,·,·
COc1ccc(C(=O)Nc2cccc(C(=O)NCc3ccco3)c2)cc1,–,–,–,–,27,–,–,–
CCOc1ccc2nc(N(CCCn3ccnc3)C(=O)COc3ccccc3)sc2c1,·,·,–,·,·,·,·,·

# Screens: PubChem, several laboratories
